The source of these data is paper PMC4336329 (PLoS ONE, 2015).

Hit rate of the full screen: of about 310,000 compounds, about 14,000 (4.5%) showed an effect of 50% or more. The effect is printed as a negative number. The sample holds strong results, similar compounds and a random draw of the others, so the mix is not that of the screen.
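Further: peak tail current of the secondary pulse compared with the same well before compound.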

Chain of human ether-à-go-go-related gene (hERG) potassium channel (Q12809 whole entry, looked up): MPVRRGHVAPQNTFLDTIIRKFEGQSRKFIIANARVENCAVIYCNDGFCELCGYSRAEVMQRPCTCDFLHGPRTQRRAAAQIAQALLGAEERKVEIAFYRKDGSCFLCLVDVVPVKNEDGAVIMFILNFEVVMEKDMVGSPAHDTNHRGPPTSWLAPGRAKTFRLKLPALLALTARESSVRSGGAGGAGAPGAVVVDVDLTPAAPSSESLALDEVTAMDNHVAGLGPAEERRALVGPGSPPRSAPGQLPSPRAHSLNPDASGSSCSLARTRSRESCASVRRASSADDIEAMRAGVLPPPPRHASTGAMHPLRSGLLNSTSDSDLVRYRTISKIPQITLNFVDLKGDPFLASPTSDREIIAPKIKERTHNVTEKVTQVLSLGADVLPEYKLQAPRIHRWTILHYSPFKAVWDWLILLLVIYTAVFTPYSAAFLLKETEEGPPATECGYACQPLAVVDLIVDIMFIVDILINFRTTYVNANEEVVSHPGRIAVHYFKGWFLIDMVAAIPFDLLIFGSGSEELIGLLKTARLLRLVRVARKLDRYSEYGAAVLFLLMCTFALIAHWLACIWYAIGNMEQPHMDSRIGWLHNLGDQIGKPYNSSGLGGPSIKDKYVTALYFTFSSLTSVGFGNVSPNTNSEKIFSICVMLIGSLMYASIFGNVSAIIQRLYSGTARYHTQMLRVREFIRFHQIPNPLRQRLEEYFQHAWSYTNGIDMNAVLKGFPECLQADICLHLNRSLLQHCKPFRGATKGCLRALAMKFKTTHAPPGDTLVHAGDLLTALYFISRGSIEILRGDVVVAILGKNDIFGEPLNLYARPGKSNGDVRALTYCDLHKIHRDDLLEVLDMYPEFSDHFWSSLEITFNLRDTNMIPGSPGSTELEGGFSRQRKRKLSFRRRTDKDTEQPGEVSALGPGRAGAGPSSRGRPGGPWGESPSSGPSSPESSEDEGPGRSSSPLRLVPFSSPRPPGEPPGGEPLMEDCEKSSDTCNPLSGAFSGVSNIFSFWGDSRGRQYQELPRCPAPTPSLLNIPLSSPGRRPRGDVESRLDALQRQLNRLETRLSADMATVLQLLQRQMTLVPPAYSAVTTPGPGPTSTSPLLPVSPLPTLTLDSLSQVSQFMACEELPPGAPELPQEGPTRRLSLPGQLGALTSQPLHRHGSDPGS

The assay concerns the target human ether-à-go-go-related gene (hERG) potassium channel (human, UniProt Q12809). Put plainly: primary screen, population patch clamp on CHO cells stably expressing hERG; higher = less effect of the substance.
For the molecule `O=C(Nc1ccc2c(c1)CCC2)Nc1ccc(F)cc1F`, the “hERG current change (%, negative = inhibition) at 10uM” value was 15.5%.

In the case of `Nc1nc(CN2CCN(Cc3ccc4c(c3)OCO4)CC2)nc(Nc2ccccc2)n1`, the “hERG current change (%, negative = inhibition) at 10uM” value is given as -75.6%.

As for `CCn1cc(C(=O)N(C)Cc2ccc(OC(F)F)cc2)c(=O)c2ccc(C)nc21`, the “hERG current change (%, negative = inhibition) at 10uM” value is listed as -65.1%.

With `COc1ccccc1C(=O)NNC(=O)c1ccc(C)cc1`, the “hERG current change (%, negative = inhibition) at 10uM” value is 9.24%.

Take `O=C(O)c1n[nH]c2ccccc12`: the “hERG current change (%, negative = inhibition) at 10uM” value came out at -4.09%.

For `CCOC(=O)C1CCN(CC(O)COCc2ccccc2)CC1.O=C(O)C(=O)O` (stereo not shown), the “hERG current change (%, negative = inhibition) at 10uM” value is -31.1%.

Consider `Cc1ccc2oc(C(=O)N(C)Cc3ccc(C)o3)c(C)c2c1`, for which the “hERG current change (%, negative = inhibition) at 10uM” value came to 10.6%.

Take `O=C(O)Cc1csc(-c2cccc(F)c2)n1`: the “hERG current change (%, negative = inhibition) at 10uM” value was 19.1%.

Turning to `CCOC(=O)N1CCN(C(=O)C2CCN(S(=O)(=O)c3ccc(Br)s3)CC2)CC1`, the “hERG current change (%, negative = inhibition) at 10uM” value is listed as -35.2%.

As for `Fc1ccccc1NC(=S)NNc1ncc(C(F)(F)F)cc1Cl`, the “hERG current change (%, negative = inhibition) at 10uM” value is given as 21.2%.

For the molecule `Cc1ccc(NC(=O)CSc2ccc3nnc(-c4ccccn4)n3n2)cc1`, the “hERG current change (%, negative = inhibition) at 10uM” value is given as -44.2%.

Regarding `Cc1nonc1CC(=O)N1CCCC(C(=O)c2cccc(C(F)(F)F)c2)C1` (stereo not shown), the “hERG current change (%, negative = inhibition) at 10uM” value is reported as -56.2%.

Take `O=C(c1ccc(F)cc1)N1CCN(Cc2ccccc2)CC1`: the “hERG current change (%, negative = inhibition) at 10uM” value is given as 0.241%.

Consider `CC1C=CCC2C(=O)N(c3ccc(Cl)cc3O)C(=O)C12` (stereo not shown), for which the “hERG current change (%, negative = inhibition) at 10uM” value is reported as -2.47%.

For the molecule `CN1CCC(N(C)CC(O)c2ccccc2)CC1.O=C(O)C(=O)O` (stereo not shown), the “hERG current change (%, negative = inhibition) at 10uM” value was -6.05%.

Turning to `CN(C)c1ccc(C2C3C(=O)N(c4ccc(C(=O)O)cc4)C(=O)C3ON2c2ccccc2)cc1` (stereo not shown), the “hERG current change (%, negative = inhibition) at 10uM” value stood at 7.23%.

Consider `CCCCCNC(=O)c1cccnc1SCC(=O)Nc1ccccc1OC`, for which the “hERG current change (%, negative = inhibition) at 10uM” value was -65.6%.

For `CC1CN(CC(O)COc2ccccc2C(C)(C)C)CC(C)O1.Cl` (stereo not shown), the “hERG current change (%, negative = inhibition) at 10uM” value is -10.1%.

As for `CCN1C(=O)C(CC(=O)Nc2ccc(F)cc2)N(Cc2cccs2)C1=S` (stereo not shown), the “hERG current change (%, negative = inhibition) at 10uM” value is given as -48.9%.

As for `O=C(COC(=O)C1CSC2(c3ccc(F)cc3)CCC(=O)N12)NC(=O)NC1CCCC1` (stereo not shown), the “hERG current change (%, negative = inhibition) at 10uM” value is -4.24%.

For the molecule `C=CCc1ccc(OCCCOc2ccc(C(=O)O)cc2)c(OC)c1`, the “hERG current change (%, negative = inhibition) at 10uM” value came to -1.14%.

For the molecule `O=C(CSc1nc2ccccc2[nH]1)NCc1ccco1`, the “hERG current change (%, negative = inhibition) at 10uM” value was -1.16%.

Take `O=C(CCN1CCCC1)Nc1cccc(Br)c1`: the “hERG current change (%, negative = inhibition) at 10uM” value was found to be -20.6%.

In the case of `Cc1coc2cc3oc(=O)c(CC(=O)N4C[C@H]5C[C@@H](C4)c4cccc(=O)n4C5)c(C)c3cc12`, the “hERG current change (%, negative = inhibition) at 10uM” value is -41.5%.

`CS(=O)(=O)N(Cc1ccccc1)c1ccc(C(=O)Nc2ccc(C(N)=O)cc2)cc1`: the “hERG current change (%, negative = inhibition) at 10uM” value was found to be 12.8%.

`COc1cccc(-c2nc(CS(=O)(=O)CC(=O)NCCC(C)C)c(C)o2)c1`: the “hERG current change (%, negative = inhibition) at 10uM” value is -10.7%.

As to `COc1ccc2nc(NCCCNC(=O)c3cc(OC)c(OC)c(OC)c3)c(C#N)cc2c1`, the “hERG current change (%, negative = inhibition) at 10uM” value is given as -11%.

In the case of `CCOC(=O)C1=C(C)N=C2SC(C)C(=O)N2C1c1cccc(F)c1` (stereo not shown), the “hERG current change (%, negative = inhibition) at 10uM” value stood at -3.16%.

In the case of `CC1CCc2c(sc3nc4n(c(=O)c23)CCS4)C1` (stereo not shown), the “hERG current change (%, negative = inhibition) at 10uM” value was -10.3%.

Take `CCC(C)c1ccccc1NC(=O)C(C)NCCN(C)C.O=C(O)C(=O)O` (stereo not shown): the “hERG current change (%, negative = inhibition) at 10uM” value is listed as 10.3%.

Turning to `COc1ccc2nc(N3C(=O)CC(Cc4cc(C)cc(C)c4)C3=O)sc2c1` (stereo not shown), the “hERG current change (%, negative = inhibition) at 10uM” value worked out at 9.23%.

With `Fc1cccc(-c2oncc2-c2nnnn2-c2ccc(Cl)cc2)c1`, the “hERG current change (%, negative = inhibition) at 10uM” value is on record as -13.9%.

As for `Cc1c(NC(=O)CSc2nnnn2-c2ccc(F)cc2)c(=O)n(-c2ccccc2)n1C`, the “hERG current change (%, negative = inhibition) at 10uM” value is on record as -2.74%.

For the molecule `CCCCCCCNC(=O)C1(CC2CC(c3ccccc3)=NO2)CCNCC1` (stereo not shown), the “hERG current change (%, negative = inhibition) at 10uM” value was -58.8%.

Take `COc1ccc(C)cc1NC(=O)c1nnn(Cc2cccc(F)c2)c1N`: the “hERG current change (%, negative = inhibition) at 10uM” value is reported as 7.11%.

As to `COc1ccccc1N/C=C/c1onc(C)c1[N+](=O)[O-]`, the “hERG current change (%, negative = inhibition) at 10uM” value was determined as 1.63%.

For the molecule `COc1cc(/C=N/NC(=O)c2csc3c2CCCC3)ccc1OCCN1CCOCC1`, the “hERG current change (%, negative = inhibition) at 10uM” value was -31.9%.

Turning to `Cc1ccc(NC(=O)COC(=O)c2ccc(Cl)nc2)cc1S(=O)(=O)N1CCCCC1`, the “hERG current change (%, negative = inhibition) at 10uM” value is reported as 15.2%.

In the case of `c1ccc(Cn2c(NCc3ccccn3)nc3ccccc32)cc1`, the “hERG current change (%, negative = inhibition) at 10uM” value is reported as -39%.

`O=C(c1ccc(OC2CCN(CCc3ccccc3)CC2)cc1)N1CCCC1`: the “hERG current change (%, negative = inhibition) at 10uM” value is listed as -30%.

With `c1ccc(-c2nc(C3CCCCC3)no2)cc1`, the “hERG current change (%, negative = inhibition) at 10uM” value was -0.00972%.

As for `N/C(=N\OC(=O)COc1ccccc1)c1ccccn1`, the “hERG current change (%, negative = inhibition) at 10uM” value was 13.6%.

Take `O=[N+]([O-])c1ccc(-c2ccc(/C=N/c3c(-c4ccco4)nc4ccccn34)o2)cc1`: the “hERG current change (%, negative = inhibition) at 10uM” value was 8.33%.

`OCCC1CN(Cc2nc3ccccc3s2)CCN1C1CCCCC1` (stereo not shown): the “hERG current change (%, negative = inhibition) at 10uM” value is given as -60%.

With `COc1ccc(C(=O)N/C(=C\c2ccccc2)C(=O)Nc2ccccc2C(=O)O)cc1`, the “hERG current change (%, negative = inhibition) at 10uM” value was 11.3%.

Regarding `CCOc1ccccc1N1CCN(CC(=O)Nc2ccccc2C(=O)NC2CC2)CC1`, the “hERG current change (%, negative = inhibition) at 10uM” value is -70.2%.

Take `OCCC1CN(CC#Cc2ccccc2)CCN1C1CCCC1` (stereo not shown): the “hERG current change (%, negative = inhibition) at 10uM” value stood at -46.2%.

`N#Cc1cccc(C(c2nnnn2CCc2ccccc2)N2CCN(C3CCCCC3)CC2)c1` (stereo not shown): the “hERG current change (%, negative = inhibition) at 10uM” value is -61%.

For the molecule `COc1cccc(-c2nn(-c3ccc(C)cc3)cc2C(=O)N2CCc3cc(OC)c(OC)cc3C2)c1`, the “hERG current change (%, negative = inhibition) at 10uM” value is -31.7%.

Regarding `O=C(Nc1cccc(S(=O)(=O)N2CCCC2)c1)c1cccc(S(=O)(=O)N2CCOCC2)c1`, the “hERG current change (%, negative = inhibition) at 10uM” value is recorded as -15.5%.

Take `Cc1ccc(C(=O)NCCc2nc3ccccc3[nH]2)cc1[N+](=O)[O-]`: the “hERG current change (%, negative = inhibition) at 10uM” value was -31.8%.

As to `CCOC(=O)c1nc2cc3n(c(C)c-2c1C)C(C)C(C)=C3C.Cl` (stereo not shown), the “hERG current change (%, negative = inhibition) at 10uM” value was -42.8%.

Consider `O=C(Cc1ccc(NC2=NC3CS(=O)(=O)CC3S2)cc1)NCCc1ccccc1` (stereo not shown), for which the “hERG current change (%, negative = inhibition) at 10uM” value is 6.22%.

Regarding `COc1ccc([C@H]2CC(=O)C=C(c3ccccc3)C2)cc1OC`, the “hERG current change (%, negative = inhibition) at 10uM” value is recorded as -3.04%.

For `CCC(=O)Nc1c(S(=O)(=O)c2ccc(C)cc2)c2nc3ccccc3nc2n1C(C)c1ccccc1` (stereo not shown), the “hERG current change (%, negative = inhibition) at 10uM” value stood at -14.9%.

For the molecule `O=c1c2c3c(sc2n(CCN2CCCC2)c(=O)n1Cc1ccco1)CCCCC3`, the “hERG current change (%, negative = inhibition) at 10uM” value was -68.6%.

On to `CC(C)(C)c1ccc(OCCC(=O)OCC(=O)NC(=O)NC2CCCC2)cc1`, for which the “hERG current change (%, negative = inhibition) at 10uM” value was 10.7%.

Regarding `Cc1ccc2c(CN3CCN(CCO)CC3)cc(=O)oc2c1`, the “hERG current change (%, negative = inhibition) at 10uM” value is reported as -74.9%.
